Measurements from PubChem BioAssay AID1159580 (chemical genetic matrix, 2015).
Out of some 5,500 compounds screened, about 2,000 (36%) were called active. Inconclusive results (about 18%) are left out. Rule as the data show it: active = normalized growth mostly below about 0.91 (no sharp cut-off); inconclusive = no clear call, values can overlap the other calls; inactive = mostly above about 0.92. Some of the results follow.

Experiment: chemical genetic growth profiling, strain panel (AID 1159580);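 also: tested at 20 µM; growth read once vehicle control cultures reached saturation at 30 °C; 1 = growth at the plate median or of vehicle wells; lower values mean less growth of the strain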
Settings: S. cerevisiae deletion strains, growth OD

Measured: normalized growth

CC(C)NC[C@H](O)COc1cccc2[nH]ccc12
inactive: locus YAL013W, strain DEP1, active compounds read low 0.999 | locus YAL040C, strain CLN3, active compounds read low 0.984 | locus YCL061C, strain MRC1 (second series), active compounds read low 1.01 | locus YDR363W, strain ESC2, active compounds read low 0.994 | locus YER002W, strain NOP16, active compounds read low 0.969 | locus YNL153C, strain GIM3, active compounds read low 1.01 | locus YNL175C, strain NOP13, active compounds read low 1.01 | locus YNL197C, strain WHI3, active compounds read low 1.01 | locus YNL224C, strain SQS1, active compounds read low 1.01 | locus YNL322C, strain KRE1, active compounds read low 0.999 | locus YOR083W, strain WHI5 (second series), active compounds read low 1.05 | locus YPL241C, strain CIN2, active compounds read low 1

O=C(Oc1cccc2[nH]ccc12)c1ccc(C(F)(F)F)cc1
inactive: locus YAR019C, strain CDC15, active compounds read low 0.968 | locus YBL105C, strain PKC1, active compounds read low 0.97 | locus YBR135W, strain CKS1, active compounds read low 0.974 | locus YBR136W, strain MEC1, active compounds read low 0.968 | locus YBR160W, strain CDC28, active compounds read low 0.974 | locus YDL017W, strain CDC7, active compounds read low 0.965 | locus YDL028C, strain MPS1, active compounds read low 0.974 | locus YDL101C, strain DUN1, active compounds read low 0.984 | locus YDL108W, strain KIN28, active compounds read low 0.971 | locus YDL132W, strain cdc53, active compounds read low 0.973 | locus YDL214C, strain PRR2, active compounds read low 0.82 | locus YDR052C, strain DBF4, active compounds read low 0.972 | locus YDR054C, strain cdc34, active compounds read low 0.961 | locus YDR226W, strain ADK1, active compounds read low 0.956 | locus YDR477W, strain SNF1, active compounds read low 0.814 | locus YER123W, strain YCK3, active compounds read low 0.702 | locus YER133W, strain GLC7, active compounds read low 0.775 | locus YFL009W, strain cdc4, active compounds read low 0.966 | locus YFL029C, strain CAK1, active compounds read low 0.968 | locus YFR003C, strain YPI1, active compounds read low 0.966 | locus YFR019W, strain FAB1, active compounds read low 0.855 | locus YFR028C, strain CDC14, active compounds read low 0.955 | locus YGR040W, strain KSS1, active compounds read low 0.805 | locus YGR052W, strain FMP48, active compounds read low 0.763 | locus YGR092W, strain DBF2, active compounds read low 0.634 | locus YHR079C, strain IRE1, active compounds read low 0.607 | locus YHR082C, strain KSP1, active compounds read low 0.857 | locus YHR205W, strain SCH9, active compounds read low 0.862 | locus YIL147C, strain SLN1, active compounds read low 0.962 | locus YJL095W, strain BCK1, active compounds read low 0.645 | locus YJL128C, strain PBS2, active compounds read low 0.933 | locus YJL157C, strain FAR1, active compounds read low 0.807 | locus YJR016C, strain ILV3, active compounds read low 0.966 | locus YJR066W, strain TOR1 (second series), active compounds read low 0.699 | locus YJR066W, strain TOR1, active compounds read low 0.679 | locus YKL067W, strain YNK1, active compounds read low 0.827 | locus YKL101W, strain HSL1, active compounds read low 0.788 | locus YKL193C, strain SDS22, active compounds read low 0.964 | locus YKL203C, strain TOR2, active compounds read low 0.831 | locus YLR133W, strain CKI1, active compounds read low 0.822 | locus YLR403W, strain SFP1, active compounds read low 0.831 | locus YML070W, strain DAK1, active compounds read low 0.791 | locus YMR001C, strain CDC5, active compounds read low 0.964 | locus YMR205C, strain PFK2 (second series), active compounds read low 0.862 | locus YMR277W, strain FCP1, active compounds read low 0.96 | locus YNL006W, strain LST8, active compounds read low 0.969 | locus YNL020C, strain ARK1, active compounds read low 0.763 | locus YNL161W, strain CBK1, active compounds read low 0.987 | locus YNL183C, strain NPR1, active compounds read low 0.769 | locus YNL207W, strain RIO2, active compounds read low 0.97 | locus YNL222W, strain SSU72, active compounds read low 0.976 | locus YNL307C, strain MCK1 (second series), active compounds read low 0.859 | locus YOL078W, strain AVO1, active compounds read low 0.978 | locus YOL136C, strain PFK27, active compounds read low 0.815 | locus YOR119C, strain RIO1, active compounds read low 0.887 | locus YOR231W, strain MKK1, active compounds read low 0.755 | locus YOR329C, strain SCD5, active compounds read low 0.97 | locus YPL031C, strain PHO85, active compounds read low 0.809 | locus YPL153C, strain RAD53, active compounds read low 0.757 | locus YPL204W, strain HRR25, active compounds read low 0.778 | locus YPL209C, strain IPL1, active compounds read low 0.965 | locus YPR025C, strain CCL1, active compounds read low 0.975 | locus YPR106W, strain ISR1, active compounds read low 0.972 | locus YPR111W, strain DBF20, active compounds read low 0.937 | strain NNK1, active compounds read low 0.961 | strain TSCII, active compounds read low 0.967
active: locus YHR030C, strain SLT2, active compounds read low 0.454 | locus YKL048C, strain ELM1, active compounds read low 0.786 | locus YLR113W, strain HOG1, active compounds read low 0.754 | locus YOR061W, strain CKA2, active compounds read low 0.603 | locus YPL256C, strain CLN2, active compounds read low 0.75
